Assay outcomes from PubChem.
An excerpt weighted towards active compounds, which were near 2.4% of everything screened.
Pol eta inh-1: inhibitors of human DNA polymerase eta | Potency, µM (series often up to 114 µM), most hits filed as inhibitors | recombinant Pol eta, fluorescent DNA replication assay | AID 588591 | hit rate 1.2% among 390,000
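Fluorescent replication assay: 50 nM final substrate added after a 15 min room-temperature compound preincubation with 10 nM enzyme. Signal taken at 0 min and again at 10 min.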
WRN inhibitor: WRN helicase (human) inhibition | WRN helicase unwinding, fluorescent forked duplex, kinetic | Potency, µM (doses to about 114 µM), hits mostly inhibitors | hit rate 0.46% among 360,000 | AID 651768; further: nearly all actives have a fitted effect of over 55% in size
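Fluorescence dequenching readout, ex 525 nm/em 598 nm, kinetic mode: forked duplex DNA (100 nM final) with adjacent fluorophore and quencher unwound by WRN (20 nM final) with 2 mM ATP. Compound preincubation 15 min, room temperature.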
Pol beta inh: DNA polymerase beta (human) inhibition | P06746 | Pol beta primer extension/strand displacement, fluorescence kinetic | Potency, µM (top dose mostly 114 µM), most hits filed as inhibitors | hit rate 1.3% among 340,000 | AID 485314
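Values derive from four-parameter Hill fits of normalized kinetic data: reads at 0 and 10 min following addition of 50 nM substrate to 10 nM Pol beta preincubated 15 min with compound.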
POLI inh: blocks human DNA polymerase iota activity | Pol iota fluorescent replication assay, 10 min | hit rate 1% among 390,000 | Potency, µM (highest dose often 115 µM), usual class: inhibitors | Q9UNA4 | AID 588590
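Fluorescent replication assay read twice, at 0 min and 10 min after adding 50 nM (final) substrate. Enzyme (10 nM) and compounds were first incubated 15 min at room temperature; enzyme-free buffer wells were negative controls.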
Pol kappa inh-1: inhibitors of human DNA polymerase kappa | Q9UBT6 | purified Pol kappa, fluorescent DNA synthesis assay, 10 min | Potency, µM (doses to about 107 µM), most hits filed as inhibitors | hit rate 0.53% among 400,000 | AID 588579
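Enzyme at 10 nM met test compounds for 15 min at room temperature. Substrate addition (50 nM final) began the reaction, which was monitored by fluorescence at 0 and 10 min.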
FEN1 inhibitor: blocks human flap endonuclease 1 | Recombinant FEN1 flap cleavage, fluorescence, 15 min | Potency, µM (highest dose often 114 µM), actives largely listed as inhibitors | hit rate 0.35% among 390,000 | AID 588795; further: nearly all actives have a fitted effect of over 65% in size
Target sequence (P39748 whole entry, looked up): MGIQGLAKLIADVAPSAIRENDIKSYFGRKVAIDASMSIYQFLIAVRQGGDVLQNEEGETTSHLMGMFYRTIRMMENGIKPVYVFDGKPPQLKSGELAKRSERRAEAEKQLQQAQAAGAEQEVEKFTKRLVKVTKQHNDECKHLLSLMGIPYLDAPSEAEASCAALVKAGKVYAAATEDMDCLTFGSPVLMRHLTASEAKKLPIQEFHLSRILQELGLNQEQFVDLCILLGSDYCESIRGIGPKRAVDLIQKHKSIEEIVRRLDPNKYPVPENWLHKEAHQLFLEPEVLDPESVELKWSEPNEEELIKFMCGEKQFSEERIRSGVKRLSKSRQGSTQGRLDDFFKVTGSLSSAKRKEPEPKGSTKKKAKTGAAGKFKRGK
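Read-out was taken twice, immediately and after 15 min, following addition of 50 nM substrate to 10 nM FEN1 that had sat with test compound for 15 min at room temperature. Curves came from a four-parameter Hill model.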
GALK inh confirm: galactokinase (human) inhibition, confirmation | Potency, µM (doses to about 115 µM), hits mostly inhibitors | shares compounds with Pol eta inh-1 | purified GALK, Kinase-Glo ATP depletion luminescence | hit rate 70% among 150
GALK redox cs: redox cycling activity in phenol red-HRP assay; shares compounds with Pol eta inh-1; Phenol red-HRP H2O2 redox cycling, absorbance 600 nm; Potency, µM (doses to about 115 µM), hits mostly inhibitors; hit rate 40% among 150; AID 2035
HEK293 tox: counter-screen for GALK inhibitors: HEK293 cell cytotoxicity; hit rate 10% among 170; Potency, µM (highest dose often 46.1 µM), actives largely listed as inhibitors; AID 2547; shares compounds with Pol eta inh-1; HEK-293 viability, ATP luminescence (CellTiter-Glo), 24/48 h
Pol kappa inh-2: Pol kappa (human) inhibition, cherry-pick confirmation | hit rate 76% among 920 | Potency, µM, usual class: inhibitors | purified Pol-kappa, fluorescent strand-displacement substrate | shares compounds with Pol eta inh-1
Pol eta inh-2: confirmation of human DNA polymerase eta inhibitors | shares compounds with Pol eta inh-1 | Pol eta primer extension, TAMRA/BHQ fluorescence, 10 min | Potency, µM, actives largely listed as inhibitors | hit rate 64% among 2,600 | AID 720502
Hits are given with their value; [ ] = remark or other dose. The call rests on the fitted dose curve; in most records, active means well fitted curve in the direction sought with a large enough effect; inconclusive means small, poorly fitted or top-dose-only effect, or another doubt; inactive means no such curve, though single readings can be large; an effect the other way counts as inactive or inconclusive.

For Cc1cccc(NC(=O)/C(=C\c2ccc([N+](=O)[O-])o2)NC(=O)c2ccc(Cl)cc2)c1 the results were Pol eta inh-1 10µM, WRN inhibitor inactive[11.6 µM], Pol beta inh 10µM, POLI inh inconclusive, Pol kappa inh-1 inconclusive, FEN1 inhibitor inactive and Pol eta inh-2 inconclusive.
For O=C(COc1ccccc1/C=C\c1[nH]c(=O)[nH]c(=O)c1[N+](=O)[O-])Nc1ccccc1 the results were Pol eta inh-1 22µM, WRN inhibitor inactive[11.6 µM], Pol beta inh inactive, POLI inh 20µM, Pol kappa inh-1 inactive, FEN1 inhibitor inactive, GALK inh confirm 38µM, GALK redox cs inactive, HEK293 tox inactive and Pol eta inh-2 76.
`CCOC(=O)c1c(N)n(-c2cccc(OC)c2)c2nc3ccccc3nc12` gave Pol eta inh-1 inactive, Pol beta inh inactive, POLI inh inconclusive, Pol kappa inh-1 inactive and FEN1 inhibitor inactive.
N#C/C(=C(/O)COc1ccc(Cl)cc1)c1nc2ccccc2s1 was read as Pol eta inh-1 inactive, WRN inhibitor inactive, Pol beta inh inactive, POLI inh inactive, Pol kappa inh-1 inactive, FEN1 inhibitor inactive, GALK inh confirm inconclusive, GALK redox cs inactive and HEK293 tox inactive.
`O=C1C(Cl)=C(N2CCC(C(=O)O)CC2)C(=O)c2ccccc21` gave Pol eta inh-1 10µM, WRN inhibitor inactive, Pol beta inh inconclusive, POLI inh inconclusive, Pol kappa inh-1 inactive, FEN1 inhibitor inactive, GALK inh confirm 29.8µM, GALK redox cs 37.5µM and HEK293 tox inactive.
Screening Cc1ccn2cc(-c3ccc(O)c(O)c3)nc2c1 returned Pol eta inh-1 22µM, WRN inhibitor 45µM, Pol beta inh 10µM, POLI inh 14µM, Pol kappa inh-1 20µM, FEN1 inhibitor inactive and Pol eta inh-2 inconclusive.
COc1ccc(C)cc1NC(=O)c1ccc2c(SCC(=O)O)c3c(nc2c1)CCCC3 was read as Pol eta inh-1 inactive, WRN inhibitor inactive, Pol beta inh inactive, POLI inh inactive, Pol kappa inh-1 inactive and FEN1 inhibitor inactive.
For COC(=O)C/C=N/N=C1/NC(=O)/C(=C/C(=O)O)S1 the results were Pol eta inh-1 40µM, WRN inhibitor inactive, Pol beta inh 40µM, POLI inh 14µM, Pol kappa inh-1 45µM, FEN1 inhibitor 50µM and Pol eta inh-2 48.
For Cc1cc2c(SCC(=O)Nc3cccc(O)c3)ncnc2s1 the results were Pol eta inh-1 22µM, WRN inhibitor inconclusive, POLI inh inconclusive, Pol kappa inh-1 89µM, FEN1 inhibitor 45µM, Pol kappa inh-2 21 and Pol eta inh-2 76.
CCc1nc2ccc(C(=O)NCC3CCCCC3)cn2c1N(CCC(C)C)CCN(C)C was read as WRN inhibitor inactive.
CCOCCCNCc1ccc(OC)cc1 was read as Pol eta inh-1 inactive, WRN inhibitor inactive, Pol beta inh inactive, POLI inh inactive, Pol kappa inh-1 inactive and FEN1 inhibitor inactive.
Screening N=C1/C(=C/c2ccc(OCc3ccccc3F)cc2)C(=O)N=C2SC(CC(=O)N3CCOCC3)=NN12 returned Pol eta inh-1 inactive, WRN inhibitor inactive, Pol beta inh inconclusive, POLI inh 25µM, Pol kappa inh-1 inconclusive, FEN1 inhibitor inactive and Pol eta inh-2 inconclusive.
COc1ccc2nc(/C(C#N)=C\c3ccc(Oc4ccc([N+](=O)[O-])cn4)cc3)[nH]c2c1 was read as Pol eta inh-1 inconclusive, WRN inhibitor inactive, Pol beta inh inactive, POLI inh inactive, Pol kappa inh-1 inactive and FEN1 inhibitor inactive.
For COC(=O)c1ccc(Cn2nnc3sc4c(c3c2=O)CCCC4)cc1 the results were Pol beta inh inconclusive, POLI inh inactive, Pol kappa inh-1 inactive and FEN1 inhibitor inactive.
Screening O=C(CSc1ncn(-c2ccccc2)n1)Nc1nc2c(s1)CCCC2 returned Pol eta inh-1 50.1µM, WRN inhibitor inactive, Pol beta inh 31.6µM, POLI inh 25.1µM, Pol kappa inh-1 inactive, FEN1 inhibitor inactive and Pol eta inh-2 inconclusive.
Screening N#C/C(=C(/O)COc1ccccc1)c1nc2ccccc2s1 returned Pol eta inh-1 inactive, WRN inhibitor inactive, Pol beta inh inactive, POLI inh inactive, Pol kappa inh-1 inactive and FEN1 inhibitor inactive.
Screening COc1ccc(C2=Nc3ccc(F)cc3NC(c3cccc(C(F)(F)F)c3)=N2)cc1 returned Pol beta inh inactive, POLI inh inactive, Pol kappa inh-1 inactive and FEN1 inhibitor inactive.
O=C(Nc1nnc(S(=O)(=O)N2CCCc3ccccc32)s1)c1ccccc1Cl was read as Pol eta inh-1 56µM, Pol beta inh inactive, POLI inh inactive, Pol kappa inh-1 inactive, FEN1 inhibitor inactive and Pol kappa inh-2 inconclusive.
`CCC(=O)c1ccc(OCC(=O)NNC(=O)c2cc(C)oc2C)cc1` gave Pol eta inh-1 inactive, WRN inhibitor inactive, POLI inh inactive, Pol kappa inh-1 inactive and FEN1 inhibitor inactive.
Screening Cc1ccc(C)c(N2CCN(C(=O)CN3C(=O)CSc4c3c(C)nn4-c3ccccc3)CC2)c1 returned Pol eta inh-1 inactive, Pol beta inh inactive, POLI inh inactive, Pol kappa inh-1 inactive and FEN1 inhibitor inactive.
CC(C)Sc1nc2sc3c(c2c2nnc(SCC(=O)NCc4ccco4)n12)CCCC3 was read as Pol eta inh-1 4.5µM, WRN inhibitor inactive[11.6 µM], Pol beta inh inactive, POLI inh inconclusive, Pol kappa inh-1 inactive, FEN1 inhibitor inactive and Pol eta inh-2 67.
`COc1ccc(NC(=O)Nc2ccc(OCc3ccccc3)cc2)cn1` gave Pol eta inh-1 inactive, WRN inhibitor inactive, Pol beta inh inactive, POLI inh inactive, Pol kappa inh-1 inactive and FEN1 inhibitor inactive.
CC1=NN(c2nc(-c3ccccc3)cs2)C(=O)C1 was read as Pol eta inh-1 50µM, WRN inhibitor inconclusive, Pol beta inh inactive, POLI inh inconclusive, Pol kappa inh-1 inactive, FEN1 inhibitor inactive and Pol eta inh-2 inconclusive.
